Pf growth 48h: P. falciparum growth inhibition at 48 hours (one generation) | AID 504832 | Potency, µM (top dose mostly 28.7 µM), for inactives: at the highest dose activity change, negative = inhibition, actives largely listed as inhibitors | P. falciparum luciferase growth in erythrocytes, 48 h | 310,000 tested, 5.9% active; further: on the % scale 0 is the no-effect control and ±100 the full control effect
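Luminescence readout; reporter = integrated firefly luciferase in P. falciparum. RBC culture at 2% hematocrit, 0.1% parasitemia final, 37 C/5% CO2; decreased signal taken as growth inhibition.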
Pf growth 96h: inhibits malaria parasite growth, 96 h | P. falciparum luciferase reporter growth, 96 h | Potency, µM (highest dose often 28.7 µM), for the others: at the top dose activity change, negative = inhibition, hits mostly inhibitors | AID 504834 | 320,000 tested, 6.9% active; further: on the % scale 0 is the no-effect control and ±100 the full control effect
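Luminescence readout: decreased luciferase signal marks inhibited growth of reporter-expressing P. falciparum in infected red cells (2% hematocrit, 0.05% parasitemia final), exposed to compound two generations (96 h, 37 C, 5% CO2).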
Sm TGR inh: blocks Schistosoma mansoni thioredoxin glutathione reductase. purified TGR, DTNB reduction, TNB absorbance 405 nm. Potency, µM (series often up to 114 µM), inactives show at the highest dose activity change, negative = inhibition, hits mostly inhibitors. 360,000 tested, 3% active. AID 485364; further: on the % scale 0 is the no-effect control and ±100 the full control effect; nearly all actives have a fitted effect of over 60% in size
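First, TGR (20 nM dispensed) and NADPH were mixed with compound. Second, a 15 min room-temperature incubation followed. Third, further NADPH and then DTNB were added to start the reaction. Finally, TNB absorbance was monitored kinetically.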
SARS PLpro yeast: SARS-CoV PLP inhibition in yeast. S. cerevisiae expressing SARS-CoV PLpro, growth rescue. Potency, µM (titrated, usually from 32.9 µM), without a hit: top-dose activity, positive = growth rescue, usual class: activators. 330,000 tested, 0.19% active; calls by dose curve; further: 0% is about no effect; nearly all actives have a fitted effect of over 55% in size
AmpC detergent: AmpC beta-lactamase inhibition with detergent present | 370,000 tested, 0.041% active | AmpC hydrolysis of nitrocefin, absorbance 480 nm, 0.01% Triton | Potency, µM (series often up to 114 µM), inactives show top-dose activity change, negative = inhibition, actives largely listed as inhibitors | AID 485294 | P00811;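 further: 0% = no-compound wells and -100% = no-enzyme wells; nearly all actives have a fitted effect of over 25% in size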
Target sequence (P00811 whole entry, looked up): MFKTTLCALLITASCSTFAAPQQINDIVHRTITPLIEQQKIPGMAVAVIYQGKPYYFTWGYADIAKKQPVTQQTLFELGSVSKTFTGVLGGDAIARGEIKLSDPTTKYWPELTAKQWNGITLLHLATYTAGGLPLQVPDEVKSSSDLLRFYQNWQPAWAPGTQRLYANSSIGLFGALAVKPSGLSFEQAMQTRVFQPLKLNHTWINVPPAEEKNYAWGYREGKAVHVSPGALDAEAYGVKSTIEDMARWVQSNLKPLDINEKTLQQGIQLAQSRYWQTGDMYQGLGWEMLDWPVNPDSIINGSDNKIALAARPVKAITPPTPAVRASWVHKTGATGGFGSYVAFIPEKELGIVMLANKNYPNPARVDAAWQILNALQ
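AmpC (5.3 nM in the dispensed reagent) in 20 mM phosphate pH 7.0 with 0.01% (detergent screen) or 0.0001% Triton X-100 was preincubated with compounds for 15 min at room temperature. Nitrocefin was then added from an 800 uM solution, and hydrolysis was followed at 480 nm.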
AmpC inh no detg: inhibitors of E. coli AmpC beta-lactamase without detergent; P00811; AmpC nitrocefin hydrolysis, absorbance 480 nm, 0.0001% Triton; Potency, µM (highest dose often 57.1 µM), inactives show at the top dose activity change, negative = inhibition, actives largely listed as inhibitors; 330,000 tested, 0.52% active; AID 485341;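 further: plate controls were no compound for no effect and no enzyme for full effect; nearly all actives have a fitted effect of over 20% in size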
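20 mM phosphate pH 7.0 + 0.01% (detergent screen) or 0.0001% Triton X-100; 5.3 nM AmpC reagent; cpd preinc 15 min RT; nitrocefin (800 uM stock) to start; A480 q20 s × 4 min; Activity was normalised to no-enzyme and no-compound control wells.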
* hit, by the source's call; u = inconclusive; x = no result given; [ ] = remark or other dose. Rows were chosen to be rich in hits. Some 12% of all compounds tested hit in one or more screens of this group. Unless noted, the call rests on the fitted dose curve; in most records, active means well fitted curve in the direction sought with a large enough effect; inconclusive means small, poorly fitted or top-dose-only effect, or another doubt; inactive means no such curve, though single readings can be large; an effect the other way counts as inactive or inconclusive. Potency means the concentration at half of the fitted maximal effect.

SMILES	Pf growth 48h	Pf growth 96h	Sm TGR inh	SARS PLpro yeast	AmpC detergent	AmpC inh no detg
CCc1ccccc1NNC(=O)c1snnc1C	u	-1%	5%	-3%	0%	-3%
O=C(NCC1CCCO1)c1cc(S(=O)(=O)N2CCCCC2)ccc1Cl (stereo not drawn)	4%	18%	2.8µM*	7%	6%	-7%
O=C(c1ccc(CNS(=O)(=O)c2ccc(Br)cc2)cc1)N1CCC2(CC1)OCCO2	u	u	-12%	2%	-15%	-3%
Cc1ccc(S(=O)(=O)N2CCCCC2)cc1C(=O)NCC1CCCO1 (stereo not drawn)	-5%	u	8%	-3%	-10%	-1%
O=C(Nc1cccc(O)c1)N1CCOCC1	40%	12µM*	u	1%	u	-5%
Cc1cccc(NC(=O)c2ccc(CNS(=O)(=O)c3ccc4c(c3)C(C)(C)C(=O)N4C)cc2)c1	x	x	-17%	x	-6%	x
Cc1ccc(S(=O)(=O)/C(C#N)=C/c2c[nH]c3ccccc23)cc1	-16%	x	9%	-1%	-4%	18µM*
CCC1=Nc2cc(C(=O)NCC3CCCO3)ccc2Sc2ccc(Br)cc21 (stereo not drawn)	2.9µM*	u	-12%	-10%	-5%	139%
Cc1ccc(Nc2nnc(SCC(=O)Nc3cccnc3Cl)s2)cc1C	-7%	-24%	3%	-13%	-11%	-23%
COc1cccc2c1C(=O)c1c(O)c3c(c(O)c1C2=O)C[C@@](O)(C(=O)CO)C[C@@H]3O[C@H]1C[C@H](N)[C@H](OC2CCCCO2)[C@H](C)O1 (stereo partly drawn)	3.8µM*	4.3µM*	x	x	x	x
NCCc1ccc(O)c(O)c1	u	u	14µM*	1%	-10%	0%
O=C(Cc1ccc(-n2c(=S)[nH]c3ccccc3c2=O)cc1)N1CCN(c2ccccc2)CC1	x	82%	1%	0%	-1%	-8%
CCN1CCc2nc3ccccc3c(C(=O)Nc3ccc(C#N)cc3)c2C1	u	2.6µM*	-11%	-1%	0%	-10%
CCN(CC)CCNC(=O)c1cc2c(=O)n(C)c3ccccc3c2n1C	x	17%	-14%	0%	-12%	-9%
CC(C)(C)OC(=O)NCCCC[C@H](NC(=O)c1nc[nH]c1C(=O)N[C@@H](CCCCNC(=O)OC(C)(C)C)C(=O)OC(C)(C)C)C(=O)OC(C)(C)C	2.1µM*	1.7µM*	-2%	0%	-9%	117%
N#CCC(=O)Nc1ccc(C(=O)OCc2ccccc2Oc2ccccc2)cc1	10µM*	u	-2%	-4%	-19%	-33%
Cc1[nH]c2ccccc2c1C(C[N+](=O)[O-])c1cccs1 (stereo not drawn)	u	u	-1%	15%	u	-23%[11.4 µM]
Cc1ccc(Cl)cc1N1CCN(C(=O)C2CCN(c3nnc(-n4cccc4)s3)CC2)CC1	13µM*	u	1%	-17%	u	1.8µM*
CC(C)(C)c1cc(NC(=O)CCl)n(-c2ccccc2)n1	u	u	13µM*	-3%	3%	-12%
CC(Cl)C(=O)Nc1cc(C(C)(C)C)nn1-c1ccccc1 (stereo not drawn)	0%	-1%	-4%	0%	-2%	-2%
CN(C)S(=O)(=O)c1cccc(NC(=S)N/N=C/c2cccc(O)c2)c1	u	u	x	0%	-2%	-32%
CCCN(CCC)C(=O)Cn1c(=O)n(-c2ccc(CC)cc2)c(=O)c2c3c(sc21)CCC3	x	x	-6%	x	4%	x
COc1cccc(NC(=O)CN(C)CC(=O)Nc2ccc3c(c2)OCO3)c1	x	x	x	11%	x	-16%
COc1ccc(-c2cc3ccc(OC)cc3cn2)cc1	127%	180%	16µM*	2%	2%	-27%
COc1ccc(N2CCN(S(=O)(=O)/C=C/c3ccccc3)CC2)cc1	11%	1%	-2%	-1%	u	-4%
SMILES	Pf growth 48h	Pf growth 96h	Sm TGR inh	SARS PLpro yeast	AmpC detergent	AmpC inh no detg
CCOC(=O)c1cc(S(=O)(=O)N2CCN(c3ccc(F)cc3)CC2)[nH]n1	x	x	4%	x	18%	x
Cc1ccc(CS(=O)(=O)Cc2ccc(C(=O)NC3CCCC3)o2)cc1	-13%	19%	-2%	-2%	-1%	0%
Cc1ccc(-c2nc3scc(CCNS(=O)(=O)c4ccc(C)c(C)c4)n3n2)cc1	x	x	7%	x	2%	x
CCc1ccc(NC(=O)CSc2nc3n[nH]c(C)c3c(=N)n2-c2cccc(OC)c2)cc1	u	u	-19%	13%	-9%	0%
CCOc1ccc(S(=O)(=O)n2ccnc2C)cc1	-7%	12µM*	10%	2%	-3%	-1%
Cc1noc(C)c1S(=O)(=O)Nc1ccc2c(c1)C(=O)N([C@H](C)CO)C[C@H](C)[C@@H](CN(C)C(=O)NC1CCCCC1)O2	x	x	x	3%	x	67%
CC(C)[C@@H](C(=O)NC1CCN(Cc2ccccc2)CC1)N1C(=O)N2CCc3c([nH]c4ccccc34)[C@@]2(C)C1=O	u	7.4µM*	2%	7%	4%	205%
O=S(=O)(c1ccc2c(c1)OCCO2)N1CCC(c2nc3ccc(Cl)cc3[nH]2)CC1	12µM*	u	1%	6%	4%	-16%
CCOC(=O)N1CCC(NC(=O)c2ccc3c(c2)N(Cc2ccc(F)cc2)CCS3)CC1	4.7µM*	u	-3%	6%	2%	u
Cc1cc(C)n(C(=O)Cn2nc(C(F)F)cc2C)n1	5%	1%	7%	23%	u	-33%
COc1ccc(C2C(C(C)=O)=C(O)C(=O)N2c2cccnc2)cc1OC (stereo not drawn)	x	39%	-18%	5%	-2%	-20%
CN1CCSc2ccc(C(=O)Nc3cc(F)ccc3F)cc21	193%	334%	2%	-3%	1%	-22%
CNC(=O)Oc1ccc2c(c1)[C@]1(C)CCN(C)[C@@H]1N2C	8.3µM*	3.7µM*	0%	-13%	-16%	-23%
Cc1ccc(N=Nc2c(C)[nH][nH]c2=O)c(C)c1	x	u	-14%	-1%	u	5%
CCC(=O)Nc1ccc(C(=O)CSc2nnc(-c3ccc(NS(C)(=O)=O)cc3)n2C)cc1OC	-19%	0.47µM*	4%	3%	-12%	19%
O=S(=O)(CCSc1nc2ccccc2o1)c1nc2ccccc2s1	13µM*	u	0.71µM*	-33%	-15%	-28%
COc1cccc(-c2nnc(SCC(=O)Nc3ccc(S(N)(=O)=O)cc3)n2C)c1	-23%	-8%[5.75 µM]	u	4%	u	-23%
COc1ccc(S(=O)(=O)NCC(c2ccco2)N2CCc3ccccc32)cc1 (stereo not drawn)	9.3µM*	u	0%	x	-16%	-38%
COc1ccc(OC)c(CNC(=O)C2CCN(S(=O)(=O)c3ccc4[nH]c(=O)oc4c3)CC2)c1	x	x	-1%	x	24%	x
O=C(c1ccc(Cn2c(=S)[nH]c3ccc(N4CCOCC4)cc3c2=O)cc1)N1CCN(c2ccc(F)cc2)CC1	u	u	3%	1%	5%	89%

Screening results (PubChem)
